Values without a mark were called inactive. For part of these data: Results with a measured potency or affinity are listed apart. Activity calls are given as the source filed them. Unless noted, how the calls were made is not given here.
What was measured:
[1] = antimalarial activity against Dd2 strain (AID 2302;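 active means growth inhibition above 50% at the single 2 µM test dose, taken to imply half-maximal potency below 2 µM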;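 further: 0% = DMSO untreated growth and 100% = chloroquine plus artemisinin killed control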); details: P. falciparum Dd2 in RBCs, LDH growth readout, 72 h; at 2 µM; hits give high values
[2] = human hepatoma cell viability loss – ATP luminescence, cytotoxicity control for P. falciparum antimalarial project, primary screen (AID 2303;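 active means inhibition above 50%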;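 further: 0% = DMSO wells and 100% = digitonin-killed cells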); details: HepG2 viability, 24-48 h, at 10 µM, hits give high values
[3] = target: L-lactate dehydrogenase (Plasmodium falciparum (isolate CDC / Honduras)) (UniProt Q27743); experiment: PfLDH activity inhibition – cell lysate, 3D7 strain, counter-screen for P. falciparum growth inhibition project (AID 2304);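 further: 0% = vehicle and 100% = reference inhibitor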; details: P. falciparum 3D7 crude extract, LDH APAD/NBT absorbance; at 2 µM; hits give high values
L-lactate dehydrogenase (Plasmodium falciparum (isolate CDC / Honduras)), sequence (Q27743 whole entry, looked up): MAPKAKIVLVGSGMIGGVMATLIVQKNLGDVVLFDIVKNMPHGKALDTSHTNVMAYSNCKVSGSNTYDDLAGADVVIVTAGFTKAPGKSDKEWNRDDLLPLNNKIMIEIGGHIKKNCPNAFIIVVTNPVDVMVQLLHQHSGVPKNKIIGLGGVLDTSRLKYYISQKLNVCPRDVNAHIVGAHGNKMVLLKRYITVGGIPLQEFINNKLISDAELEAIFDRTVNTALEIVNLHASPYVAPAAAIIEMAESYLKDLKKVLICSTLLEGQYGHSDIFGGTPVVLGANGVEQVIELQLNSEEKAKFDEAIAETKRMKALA

[4] = inhibition of 3D7 malaria parasite growth – strain 3D7 (AID 2306);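 further: 0% = DMSO wells and 100% = chloroquine plus artemisinin control wells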; details: P. falciparum 3D7 erythrocytic growth, LDH absorbance, 72 h; at 2 µM; hits give high values
[5] = target: Calcium-dependent protein kinase 1 (Plasmodium falciparum (isolate 3D7)) (UniProt P62344); experiment: PfCDPK1 kinase inhibitors, biochemical, TCAMS library (AID 1159585; cut-off not given, nearly all actives have IC50 up to about 0.98 µM;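 further: inhibitors leave more ATP so luminescence rises with inhibition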); details: recombinant PfCDPK1, Kinase-Glo ATP depletion luminescence
Calcium-dependent protein kinase 1 (Plasmodium falciparum (isolate 3D7)), sequence (P62344 whole entry, looked up): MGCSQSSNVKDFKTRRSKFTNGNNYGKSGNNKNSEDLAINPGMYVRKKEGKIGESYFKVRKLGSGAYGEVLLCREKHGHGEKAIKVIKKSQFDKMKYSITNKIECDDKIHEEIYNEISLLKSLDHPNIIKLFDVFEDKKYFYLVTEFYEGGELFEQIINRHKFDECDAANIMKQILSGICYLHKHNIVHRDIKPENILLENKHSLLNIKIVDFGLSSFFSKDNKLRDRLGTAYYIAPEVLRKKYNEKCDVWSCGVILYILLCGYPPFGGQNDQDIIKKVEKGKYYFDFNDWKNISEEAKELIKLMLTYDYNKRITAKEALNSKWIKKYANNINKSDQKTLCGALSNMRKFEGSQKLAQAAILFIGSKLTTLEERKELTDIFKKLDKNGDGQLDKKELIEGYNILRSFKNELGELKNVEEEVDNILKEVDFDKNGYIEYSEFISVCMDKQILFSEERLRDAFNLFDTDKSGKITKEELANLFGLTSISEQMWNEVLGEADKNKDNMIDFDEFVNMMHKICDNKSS

[6] = target: Plasmodium falciparum protein kinase 6 (PK6, PF3D7_1337100) (UniProt Q8IDW1); experiment: PfPK6 kinase inhibitors, biochemical, TCAMS library (AID 1159586); details: recombinant PfPK6, Kinase-Glo ATP depletion luminescence
Plasmodium falciparum protein kinase 6 (PK6, PF3D7_1337100), sequence (Q8IDW1 1-305): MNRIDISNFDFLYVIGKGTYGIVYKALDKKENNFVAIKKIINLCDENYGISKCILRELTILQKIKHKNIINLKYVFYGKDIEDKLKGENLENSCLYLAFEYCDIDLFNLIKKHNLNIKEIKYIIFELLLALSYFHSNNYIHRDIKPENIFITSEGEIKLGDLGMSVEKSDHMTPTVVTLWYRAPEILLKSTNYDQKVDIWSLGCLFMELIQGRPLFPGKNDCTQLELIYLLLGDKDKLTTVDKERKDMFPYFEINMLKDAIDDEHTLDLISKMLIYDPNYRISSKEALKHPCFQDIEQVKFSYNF

[7] = target: Protein kinase 7 (PK7), Plasmodium falciparum 3D7 (PF3D7_0213400) (UniProt Q7YTF7); experiment: inhibition of Plasmodium PK7 catalytic activity – biochemical, TCAMS antimalarial set, Kinase-Glo luminescence (AID 1159587); details: recombinant PfPK7, Kinase-Glo ATP depletion luminescence
Protein kinase 7 (PK7), Plasmodium falciparum 3D7 (PF3D7_0213400), sequence (Q7YTF7 1-343): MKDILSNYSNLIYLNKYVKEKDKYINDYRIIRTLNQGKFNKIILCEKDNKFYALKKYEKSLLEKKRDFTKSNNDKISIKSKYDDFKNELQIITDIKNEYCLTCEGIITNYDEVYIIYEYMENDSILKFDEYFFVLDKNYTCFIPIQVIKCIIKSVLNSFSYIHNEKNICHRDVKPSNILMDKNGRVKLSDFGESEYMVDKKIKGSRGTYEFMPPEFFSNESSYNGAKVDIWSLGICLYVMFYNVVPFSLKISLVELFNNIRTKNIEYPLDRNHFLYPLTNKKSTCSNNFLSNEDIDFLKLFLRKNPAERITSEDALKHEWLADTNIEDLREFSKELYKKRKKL

[8] = target: Calcium-dependent protein kinase 4 (Plasmodium falciparum (isolate 3D7)) (UniProt Q8IBS5); experiment: PfCDPK4 kinase inhibitors, biochemical, TCAMS library (AID 1159588; cut-off not given, nearly all actives have IC50 up to about 0.91 µM); details: recombinant PfCDPK4, Kinase-Glo ATP depletion luminescence
Calcium-dependent protein kinase 4 (Plasmodium falciparum (isolate 3D7)), sequence (Q8IBS5 whole entry, looked up): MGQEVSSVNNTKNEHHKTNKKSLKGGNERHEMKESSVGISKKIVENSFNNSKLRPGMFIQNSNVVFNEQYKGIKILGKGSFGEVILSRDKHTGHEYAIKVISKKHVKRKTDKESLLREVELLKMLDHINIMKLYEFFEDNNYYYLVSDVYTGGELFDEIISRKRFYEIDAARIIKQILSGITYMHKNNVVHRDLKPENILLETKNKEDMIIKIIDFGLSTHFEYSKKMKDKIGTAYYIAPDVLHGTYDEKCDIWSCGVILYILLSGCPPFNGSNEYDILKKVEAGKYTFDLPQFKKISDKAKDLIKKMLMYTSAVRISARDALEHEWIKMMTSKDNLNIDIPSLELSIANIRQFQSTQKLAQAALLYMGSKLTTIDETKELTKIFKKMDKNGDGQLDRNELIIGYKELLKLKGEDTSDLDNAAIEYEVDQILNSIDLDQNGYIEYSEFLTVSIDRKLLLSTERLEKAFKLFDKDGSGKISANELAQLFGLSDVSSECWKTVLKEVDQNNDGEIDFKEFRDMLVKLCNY

Row | SMILES | growth inhibition [1] | inhibition [2] | inhibition [3] [%] | growth inhibition [4] | outcome [5] | outcome [6] | outcome [7] | outcome [8]
1 | O=C(N[C@H]1CCN(Cc2ccc(OCCN3CCCC3)c3ccccc23)C1)c1ccc(Cl)c(Cl)c1 | 51% (active) | 90% (active) | -1 | 100% (active) | inactive | inactive | inactive | inactive
2 | Nc1cc(-c2ccc3ccccc3c2)nc2ccccc12 | 52% (active) | 19% | -2 | 99% (active) | inactive | inactive | inactive | inactive
3 | COc1cc2nc(Nc3ccc4c(cnn4Cc4ccccc4)c3)nc(Nc3ccc4c(cnn4Cc4ccccc4)c3)c2cc1OC | 100% (active) | 4% | 7 | 99% (active) | inactive | inactive | inactive | inactive
4 | C[C@@H]1CN(c2cnn(Cc3cccc(NC(=O)Nc4ccc(F)cc4[N+](=O)[O-])c3)c(=O)c2Cl)C[C@H](C)N1 | 13% | 7% | 6 | 91% (active) | inactive | inactive | inactive | inactive
5 | CC(C)c1cc2c(ccc3nc(N)nc(N)c32)[nH]1 | 4% | 49% | 2 | 93% (active) | inactive | inactive | inactive | inactive
6 | N=C(N)c1ccc(NN=Cc2ccc(Oc3ccc(C(=N)N)cc3)cc2)cc1 | 100% (active) | 18% | 0 | 99% (active) | inactive | inactive | inactive | inactive
7 | C=CC[C@H](NC(=O)c1ccc(NS(=O)(=O)c2ccc3nc(N)[nH]c(=O)c3c2)cc1)C(=O)OCCCC | 2% | 61% (active) | 1 | 97% (active) | inactive | inactive | inactive | inactive
8 | Oc1ccc2[nH]c(-c3cccs3)nc2c1CN1CCC(O)(c2ccccc2)CC1 | 69% (active) | 10% | -1 | 93% (active) | inactive | inactive | inactive | inactive
9 | COc1ccc(CCNCCCCCCNCCc2ccc(OC)c(OC)c2Cl)c(Cl)c1OC | -2% | 19% | 1 | 96% (active) | inactive | inactive | inactive | inactive
10 | Cc1cccc2[nH]c(-c3ccc(-c4ccc(NC(=O)NCc5cccc(F)c5)cc4)cc3)nc12 | 12% | 46% | 7 | 97% (active) | inactive | inactive | inactive | inactive
11 | CC(=O)c1ccc(NC(=O)Nc2ccc3nccc(N4CCN(C)CC4)c3c2)cc1 | 93% (active) | 2% | -1 | 101% (active) | inactive | inactive | inactive | inactive
12 | Cc1cccc2[nH]c(-c3cccc(-c4ccc(NC(=O)C(C)CN(C)C)cc4)c3)nc12 (configuration not stated) | 100% (active) | 29% | -3 | 101% (active) | inactive | inactive | inactive | inactive
13 | CC(C)CCN=C(N)Nc1ccc(OCCCOc2ccc(NC(N)=NCCC(C)C)cc2)cc1 | 95% (active) | 0% | -3 | 100% (active) | inactive | inactive | inactive | inactive
14 | C=CCNC(CCCCC)c1ccc(OCCOc2ccc(C(CCCCC)NCC=C)cc2)cc1 (configuration not stated) | 48% | 100% (active) | -6 | 88% (active) | inactive | inactive | inactive | inactive
15 | N#Cc1cccc(NC(=O)C2=C(CCc3ccc4c(c3)OCO4)NC(=O)NC2c2cccc(C#N)c2)c1 (configuration not stated) | 47% | 3% | -1 | 96% (active) | inactive | inactive | inactive | inactive
16 | COc1ccc(NS(=O)(=O)c2ccc(C(=O)Nc3ccc(OC(F)(F)F)cc3)cc2)cc1N1CCN(CC2CC2)CC1 | -2% | 18% | 3 | 89% (active) | inactive | inactive | inactive | inactive
17 | COc1ccc(-c2ccc3c(-c4cccc(S(C)(=O)=O)c4)cnc(N)c3c2)cc1 | 12% | 41% | 2 | 89% (active) | inactive | inactive | inactive | inactive
18 | Cc1nc(-c2nc(N3CCOCC3)ncc2-c2ccsc2)sc1C | 75% (active) | 5% | -7 | 89% (active) | inactive | inactive | inactive | inactive
19 | Fc1ccc2[nH]c3c(NCCCN4CCOCC4)ncnc3c2c1 | 2% | 14% | -4 | 98% (active) | inactive | inactive | inactive | inactive
20 | CC(C)c1ccc(NC(=O)c2cccc(CN3CCCN(Cc4cccc(C#N)c4)CC3)c2)cc1 | 15% | 48% | -5 | 93% (active) | inactive | inactive | inactive | inactive

Row | SMILES | growth inhibition [1] | inhibition [2] | inhibition [3] [%] | growth inhibition [4] | outcome [5] | outcome [6] | outcome [7] | outcome [8]
21 | COc1ccc2nccc([C@@H](O)CN3CCC(NCCOc4ccncc4)CC3)c2c1 | -1% | 11% | 1 | 100% (active) | inactive | inactive | inactive | inactive
22 | CCNc1cc(C)nc(Nc2ccc(NC(=O)c3ccccc3Br)cc2)n1 | 56% (active) | 46% | -3 | 100% (active) | inactive | inactive | inactive | inactive
23 | CCCCCCN1CCCN(Cc2cccc(C(=O)Nc3ccc(C(C)(C)C)cc3)c2)CC1 | 23% | 41% | 0 | 93% (active) | inactive | inactive | inactive | inactive
24 | CCC(=O)Nc1nnc(Cc2ccc(OC)c(OC)c2)s1 | 1% | -4% | -2 | 93% (active) | inactive | inactive | inactive | inactive
25 | CCCCCCC(C)c1cc(OCCN(CC)CC)c2c(c1)OC(C)(C)C=C2c1ccncc1 (configuration not stated) | 71% (active) | 14% | -1 | 90% (active) | inactive | inactive | inactive | inactive
26 | CC(=O)N1N=C(c2cccs2)Sc2c1nc(-c1ccc(Cl)cc1)n2C(C)=O | 93% (active) | 3% | 0 | 99% (active) | inactive | inactive | inactive | inactive
27 | Cc1ccc(Nc2nc(NN=Cc3ccccc3[N+](=O)[O-])nc(Nc3ccc([N+](=O)[O-])cc3)n2)cc1C | 81% (active) | 4% | 5 | 101% (active) | inactive | inactive | inactive | inactive
28 | O=C(N[C@@H](Cc1ccccc1)C(=O)NCc1cccc2ccccc12)c1ccc(O)c(-c2ccc(Cl)c(Cl)c2)c1 | 97% (active) | -6% | 4 | 101% (active) | inactive | inactive | inactive | inactive
29 | O=C(Nc1cccc(-c2ccc(CN3CCCC3)cc2)c1)c1cccc(F)c1 | 17% | 20% | -6 | 99% (active) | inactive | inactive | inactive | inactive
30 | CCOc1ccc(-c2nonc2NC(=O)c2ccccc2)cc1OCC | 100% (active) | 6% | 4 | 99% (active) | inactive | inactive | inactive | inactive
31 | Cc1cccc2[nH]c(-c3cccc(-c4cccc(NC(=O)c5cnc[nH]5)c4)c3)nc12 | 91% (active) | 2% | 0 | 100% (active) | inactive | inactive | inactive | inactive
32 | FC(F)(F)c1ccc2nc(-c3ccc(-c4cccc(CNCCN5CCNCC5)c4)cc3)[nH]c2c1 | 2% | 13% | -1 | 92% (active) | inactive | inactive | inactive | inactive
33 | CC(=O)c1ccc2c(c1)CCN(CCC1CCC(NC(=O)c3cc4ccccc4[nH]3)CC1)CC2 (configuration not stated) | 47% | 64% (active) | 2 | 86% (active) | inactive | inactive | inactive | inactive
34 | COc1cc2c(cc1C(F)(F)F)N(C(=O)Nc1cc(Br)cc(-c3cccnc3)c1)CC2 | 34% | 8% | -1 | 96% (active) | inactive | inactive | inactive | inactive
35 | CC1(CCc2ccccc2)N=C(Nc2ccc(Cl)cc2)N=C(N)C1c1ccc(Cl)c(Cl)c1 (configuration not stated) | 98% (active) | 81% (active) | -6 | 102% (active) | inactive | inactive | inactive | inactive
36 | COc1cc2c(cc1O)[C@@H]1[C@H](O)[C@@H](O)C=C3CCN(C2)[C@H]31 | 31% | 18% | 3 | 90% (active) | inactive | inactive | inactive | inactive
37 | CC(C)C1=C[C@H]2C[C@]3(C4OCCO4)[C@@H]4CC[C@@H](C)[C@H]4C[C@@]2(C(=O)OCC2COCO2)[C@]13C(=O)OC(c1ccccc1)c1ccccc1 (some centres not stated) | 96% (active) | 2% | 4 | 92% (active) | inactive | inactive | inactive | inactive
38 | O=c1cc(NCCCNCc2cc(Br)ccc2F)[nH]c2ccccc12 | 14% | -2% | 6 | 95% (active) | inactive | inactive | inactive | inactive
39 | Cc1cnc(-c2ccc(NC(=O)c3coc4ccc(N5C[C@@H](C)N(C)[C@@H](C)C5)cc34)cc2)o1 | 39% | 18% | 1 | 96% (active) | inactive | inactive | inactive | inactive

Reference: PubChem BioAssay
